# Experimental data as given in article PMC5540273 (PLoS ONE, 2017).
# Experiments:
# Settings in all cases: concentration: 1 μM, replicates: in singlicate; n = 1
# [1] = system: MAP3K15
# [2] = system: MAP3K1
# [3] = system: MAP3K2
# [4] = system: MAP3K3
# [5] = system: MAP3K4
# [6] = system: MAP4K2
# [7] = system: MAP4K3
# [8] = system: MAP4K4
# [9] = system: MAP4K5
# [10] = system: MAPKAPK2
# [11] = system: MAPKAPK5
# [12] = system: MARK1
# [13] = system: MARK2
# [14] = system: MARK3
# [15] = system: MARK4
# [16] = system: MAST1
# [17] = system: T1, MEK1
# T1 construct: gene MAP2K1
# [18] = system: T2, MEK2
# T2 construct: gene MAP2K2
# [19] = system: T3, MEK3
# T3 construct: gene MAP2K3
# [20] = system: T4, MEK4
# T4 construct: gene MAP2K4
# 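Further: KINOMEscan kinase panel screen.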
compound,measurement,setting,value
O=C(O)C(F)(F)F.O=C(O)C(F)(F)F.O=c1[nH]ccc2nc(N[C@@H]3CCCNC3)nc(Nc3ccc(S(=O)(=O)N4CCOCC4)cc3)c12 [GSK2177277],%Inh,[1],67%
same,%Inh,[2],22%
same,%Inh,[3],100%
same,%Inh,[4],99.9%
same,%Inh,[5],0%
same,%Inh,[6],100%
same,%Inh,[7],99%
same,%Inh,[8],97.6%
same,%Inh,[9],99.8%
same,%Inh,[10],65%
same,%Inh,[11],61%
same,%Inh,[12],95.3%
same,%Inh,[13],98.2%
same,%Inh,[14],90.5%
same,%Inh,[15],97.1%
same,%Inh,[16],27%
same,%Inh,[17],96.6%
same,%Inh,[18],91.6%
same,%Inh,[19],99.4%
same,%Inh,[20],99.4%
Cc1ccc(C(=O)N2CC[C@@H](O)C2)cc1-n1c(C)cc(OCc2ccc(F)cc2F)c(Br)c1=O,%Inh,[1],0%
same,%Inh,[2],0%
same,%Inh,[3],0%
same,%Inh,[4],0%
same,%Inh,[5],0%
same,%Inh,[6],0%
same,%Inh,[7],0%
same,%Inh,[8],6%
same,%Inh,[9],8%
same,%Inh,[10],0%
same,%Inh,[11],0%
same,%Inh,[12],0%
same,%Inh,[13],0%
same,%Inh,[14],0%
same,%Inh,[15],0%
same,%Inh,[16],0%
same,%Inh,[17],0%
same,%Inh,[18],36%
same,%Inh,[19],0%
same,%Inh,[20],0%
Cc1ccc(C)c(NC(=O)NC2CCN(c3ccnc(Nc4ccc(F)cc4)n3)C2)c1 (centres unmarked) [GSK1379720],%Inh,[1],0%
same,%Inh,[2],0%
same,%Inh,[3],0%
same,%Inh,[4],0%
same,%Inh,[5],18%
same,%Inh,[6],0%
same,%Inh,[7],0%
same,%Inh,[8],0%
same,%Inh,[9],0%
same,%Inh,[10],23%
same,%Inh,[11],0%
same,%Inh,[12],0%
same,%Inh,[13],0%
same,%Inh,[14],0%
same,%Inh,[15],0%
same,%Inh,[16],35%
same,%Inh,[17],0%
same,%Inh,[18],0%
same,%Inh,[19],0%
same,%Inh,[20],4%
c1ccc(-c2n[nH]cc2Nc2ccnc3ccccc23)nc1 [GW694077],%Inh,[1],6%
same,%Inh,[2],0%
same,%Inh,[3],38%
same,%Inh,[4],0%
same,%Inh,[5],9%
same,%Inh,[6],65%
same,%Inh,[7],0%
same,%Inh,[8],20%
same,%Inh,[9],0%
same,%Inh,[10],0%
same,%Inh,[11],0%
same,%Inh,[12],0%
same,%Inh,[13],0%
same,%Inh,[14],0%
same,%Inh,[15],1%
same,%Inh,[16],3%
same,%Inh,[17],0%
same,%Inh,[18],0%
same,%Inh,[19],92.5%
same,%Inh,[20],92.8%
